# Hit rate of the full screen: of about 48,000 compounds, about 13,000 (27%) showed an effect of 50% or more. The list shows a part of the results.
# Test system: Wolbachia pipientis
# Test: Anti-Wolbachia Cell-Based Screen
# Type: functional
# Parameters: scale not given: in the data most compounds retested in dose-response had high values
# Settings: 5 µM
row,SMILES,Percent Effect [%]
1,COc1ccccc1OC1(C(=O)O)CCN(c2nccnc2C)CC1,-2.671
2,O=C(NCC[S+]([O-])Cc1ccccc1)c1ccc2[nH]c(=O)[nH]c2c1 (centres undefined),105
3,CS(=O)(=O)N1CCCn2nc(CNc3cc(C#N)ccn3)cc2C1,9.255
4,Cc1nnc(CN2CCCC2c2ccc3c(c2)OCCO3)n1C (centres undefined),15.49
5,Cc1c(C2c3nc[nH]c3CCN2CCOCc2ccccc2)cnn1C (centres undefined),5.205
6,CCn1c2c(ccc1=O)CC(NCc1cnn(C)c1)CC2 (centres undefined),111.7
7,CC(=O)c1ccc(N2CCC3(CC2)CC(=O)N(C)C3)nc1,9.989
8,O=C1NC[C@@]2(C(=O)O)CN(Cc3cccc(Oc4ccccc4)c3)C[C@@H]12,-29.67
9,CC(C)CCn1cc(C(C(=O)O)N2CCSCC2)cn1 (centres undefined),100.1
10,CC(C)CC(NC(=O)c1cc(C2CC2)n[nH]1)c1ncnn1C (centres undefined),-18.23
11,CC(C)=CCS(=O)(=O)Cc1noc(CC(C)C)n1,-4.798
12,COc1cc(CNC2CCCN(c3cccnn3)C2)cc2c1OCO2 (centres undefined),-1.044
13,Cc1cc(C2CCCN(C(=O)CN3CCN(C)CC3)C2)n[nH]1 (centres undefined),0.3099
14,Cc1cc(C)c(OCC(=O)NS(=O)(=O)c2cccnc2)c(C)c1,-6.374
15,Cc1cccc2[nH]c(C3CCCN(Cc4ccc(CO)o4)C3)nc12 (centres undefined),-5.911
16,Clc1ccc(CN(CCN2CCOCC2)Cc2cccnc2)c(Cl)c1,143.8
17,Cc1nsc(NC(=O)NC2CCCOC2)n1 (centres undefined),-39.42
18,CC(OCC1CC1)C(=O)N1CCCN(c2nc3ccccc3[nH]2)CC1 (centres undefined),2.156
19,N#Cc1ccc(OCC(=O)N2CCCC(n3cccn3)C2)cc1 (centres undefined),-1.98
20,Cc1ccccc1N1CCCN(C(=O)CCc2ccncc2)CC1,5.689
21,COc1ccc2[nH]cc(C(=O)N3C[C@@H](O)[C@H](N4CCCC4)C3)c2c1,103.4
22,COc1cccc(-n2cc(-c3ccnc(N[C@@H](CO)C(C)C)n3)cn2)c1,-10.41
23,COC(=O)c1sccc1S(=O)(=O)N1CCC(Oc2cccc(C)n2)CC1,-4.236

row,SMILES,Percent Effect [%]
1,Fc1cccc(-n2cc(CN3CCCCC3CCn3ccnc3)cn2)c1 (centres undefined),-14.22
2,CC(C)CNC(=O)[C@H]1CCS(=O)(=O)[C@@H]2CN(c3ncccn3)C[C@H]12,91.22
3,Cc1cc(C)n(CCC2CC(=O)Nc3cc(O)c(C)cc32)n1 (centres undefined),-2.617
4,Cc1ccc(CN(C(=O)C(C)NC(N)=O)C2CC2)cc1C (centres undefined),10.7
5,CN(C)CCCn1ccc(-c2cccc(-c3ccccn3)c2)n1,-1.271
6,N#Cc1ccc(N2CCCC2Cn2cccn2)nc1 (centres undefined),15.37
7,O=C(c1cccnc1)N1CCC(c2nc(O)cc(-c3ccncc3)n2)C1 (centres undefined),89.59
8,Cc1cc(N(C)Cc2ncc[nH]2)nc(-c2ccccc2)n1,4.008
9,Cc1nc(CNCC2Cn3nncc3CO2)cs1.O=C(O)C(F)(F)F (centres undefined),95.04
10,CSCCC(NC(N)=O)C(=O)Nc1ccc(-n2cccn2)nc1 (centres undefined),-4.081
11,O=C(NC1(C(=O)O)CCCC1)C1Cc2cc(F)ccc2O1 (centres undefined),-1.866
12,Cc1ccc(NCc2cncc3c2CCN(Cc2ccccn2)C3)nn1.Cl.Cl,108.9
13,Cc1cc(-c2nn(C)c(Cl)c2CN2CCC3(CC2)[C@H](O)C[C@@H]3O)no1,0.9032
14,NC(=O)c1cncc(-n2ccc(-c3cnccn3)n2)c1,-26.19
15,COc1ccc(-c2cn(CCn3c(C)cc(C)nc3=O)nn2)cn1,13.66
16,Cc1cc(NCCn2cccn2)n2ncnc2n1,-4.993
17,CC(=O)c1cccc(-c2c[nH]c(C)n2)c1,-8.634
18,CC(NC(=O)NC1CCN(Cc2ccncc2)CC1)c1cccc(F)c1 (centres undefined),10.76
19,Cl.c1cc(NCc2ccncc2)nc(C2CCCNC2)c1 (centres undefined),93.58
20,COC(=O)CCC(=O)N1CCc2[nH]nc(-c3ccc(F)c(F)c3)c2C1,3.026
21,CCc1c(C(=O)O)nnn1-c1cccc(C)c1C,95.29
22,FC(F)(F)c1ccc(CNC[C@H]2COCc3nc4cccnc4n32)cc1,-6.835
23,CC(=O)N1CCN(Cc2ccc3c(c2)OCCO3)CC(O)C1 (centres undefined),-5.239

row,SMILES,Percent Effect [%]
1,COc1ccc(C(NC(=O)c2cccc[n+]2[O-])C2CC2)cc1 (centres undefined),3.052
2,Cc1noc([C@@H]2C[C@H]3CN(C(=O)C4CCN(C)CC4)C[C@H]3O2)n1.O=C(O)C(F)(F)F,11.84
3,CC(C)NC(=O)[C@@H]1CCO[C@@H]2CCN(c3ncccn3)C[C@@H]21.O=C(O)C(F)(F)F,-3.581
4,COCCCN1CCCN(C(C)C(=O)Nc2ccnn2C(C)C)CC1 (centres undefined),-2.846
5,Nc1cc(CCC2CN(Cc3ccc4cc[nH]c4c3)CCO2)ccn1 (centres undefined),120
6,CN1CCN(Cc2nc3ccccc3[nH]2)[C@H]2CS(=O)(=O)C[C@H]21,-11.18
7,COc1ccc(F)c(CN2CCCC(O)(CNCC(C)(C)C)C2=O)c1 (centres undefined),1.776
8,NC(=O)CCNC(=O)Cc1cccc(I)c1,-0.109
9,Cn1cc(C(=O)N[C@@H]2CN(Cc3cccnc3)[C@@H]3CCCO[C@@H]32)cn1.O=C(O)C(F)(F)F.O=C(O)C(F)(F)F,-2.49
10,CC(C)COCC1CN(Cc2ccco2)Cc2ncn(C)c21 (centres undefined),120.7
11,Cc1cc(C)n(C2CCCN(C(=O)CCCc3ccccn3)C2)n1 (centres undefined),93.32
12,CC(Cn1cccn1)NC(=O)Nc1ccc(F)cc1 (centres undefined),5.847
13,CN(Cc1ccc(C#N)cc1)C(=O)c1ccnc(OC2CCC2)c1,-4.84
14,CNC(=O)C(C)CN(C)C(=O)Nc1ccc(F)c(-n2cccc2)c1 (centres undefined),-4.138
15,Cc1ccc2oc(=O)n(CCC(=O)N3CCC4(CN(C)C(=O)O4)C3)c2c1 (centres undefined),2.838
16,COCCc1noc(CN(C)c2nc(C)nc(C)c2C)n1,89.33
17,CC(C)(C)c1nnc2n1C(C(=O)N1CCN(c3ncccn3)CC1)CC2 (centres undefined),115.5
18,COCc1cc(O)nc(C2CCCN(Cc3cc(OC)ccc3F)C2)n1 (centres undefined),-12.81
19,Cc1ccc(OCCN2CCC(c3nc(C)n4c(C)csc34)CC2)cc1,140.7
20,CN1CCn2c(-c3ccccc3)cnc2C12CCN(CC1CC1)CC2.O=C(O)C(F)(F)F.O=C(O)C(F)(F)F.O=C(O)C(F)(F)F,-7.532
21,COc1ccc(F)c(CN2CCC(c3cc(O)nc(C)n3)C2)c1.O=C(O)CC(O)(CC(=O)O)C(=O)O (centres undefined),-11.82
22,Cc1cc(C)n(NC(=O)c2ccccc2F)c(=O)c1,67.62
23,O=C(CCc1cc2n(n1)CCCN(C(=O)c1ccncc1)C2)NC1CC1,139.8

row,SMILES,Percent Effect [%]
1,Cc1ccc(CNC(=O)N(Cc2ccccc2F)C2CC2)cn1,-4.204
2,COC(=O)CCC(=O)N1CCc2nc(C(=O)N3CCOCC3)sc2CC1,-7.844
3,c1ccc(-c2nccc(N3CCc4c(ncn4C4CC4)C3)n2)cc1,-6.711
4,CCc1ncc2c(n1)CN(C(=O)c1c(C)[nH]c(C(C)=O)c1C)C2,1.251
5,CN(C)CCN(C)C(=O)Nc1cc(F)cc(N2CCCC2)c1,23.94
6,Cc1ccc(CN(C)C(=O)CN2CCCCC2Cn2cncn2)cc1 (centres undefined),-11.49
7,CNC(=O)COC1COC2(CCN(c3ncccn3)CC2)C1.O=C(O)C(F)(F)F (centres undefined),21.38
8,CC(NC(=O)c1cccs1)C(=O)NCc1ccccc1CN1CCCC1 (centres undefined),1.8
9,CCc1nc2n(n1)CC(NCc1cc(OC)c3c(c1)OCCO3)CC2 (centres undefined),96.75
10,CCCN(Cc1ccccc1C)C(CC)CO (centres undefined),3.002
11,COc1nn(C)cc1C(=O)N1CCC(c2ccccc2)C1 (centres undefined),121.1
12,COc1ccc(-c2nnc([C@H]3CCN(CC4CC4)C3)o2)cc1,1.558
13,Cc1nc(C2CCCN2Cc2ncc(C(C)C)o2)no1 (centres undefined),8.273
14,O=C1CC[C@H](C(=O)N(CCc2ccccc2)C2CCOC2)N1 (some centres undefined),-17.91
15,Cc1cccc2[nH]c(C3CCN(C(=O)c4cccnn4)CC3)nc12,19.31
16,Cc1cnc(C(=O)N2CCCn3c(nc(CN(C)C)cc3=O)C2)cn1.O=C(O)C(F)(F)F,-7.099
17,CN1C(=O)c2ccc(NC(=O)CSc3ccc4c(c3)CCC4)cc2C1=O,8.962
18,Cc1cccc(OCCC(=O)N2CCCN(CC(N)=O)CC2)c1C,-3.511
19,CSc1ccc(C)c(C(=O)N2CCCC(n3cncn3)C2)c1 (centres undefined),94.98
20,Cc1nn(CC(C)C)c(N(C)C)c1CNCc1ccnn1C,113.6
21,CCOC(=O)c1c(NC(=O)CN2CCN(C(C)=O)CC2)sc(C)c1C,112.4
22,Cc1cnc(C(=O)N2CCC3(CCN(Cc4ccccn4)C3=O)C2)cn1.O=C(O)C(F)(F)F (centres undefined),102.4
23,O=C(O)c1cccc(C2CCCN(S(=O)(=O)N3CCOCC3)C2)c1 (centres undefined),13.32

row,SMILES,Percent Effect [%]
1,CCOCCCC(=O)NCc1ccc(N2CCCCC2)cc1,1.636
2,FC1(F)CCN(c2ccccc2)CC12CCN(c1ncccn1)C2 (centres undefined),4.725
3,CN(Cc1ccc(F)cc1)[C@@H]1CN(S(C)(=O)=O)C[C@H]1O,89.96
4,Fc1ccc(CN2CCO[C@H]3[C@H](OCCN4CCCC4)CC[C@@H]32)cc1.O=C(O)C(F)(F)F.O=C(O)C(F)(F)F,-15.45
5,Cn1ccc(C(=O)NC2CCC23CCN(Cc2cccnc2)CC3)c1.O=C(O)C(F)(F)F.O=C(O)C(F)(F)F (centres undefined),0.1855
6,CN(c1ccncn1)C1CC2(CCN(C(=O)c3cccs3)C2)C1 (centres undefined),5.118
7,Cc1cccc(CNCc2c(C(C)C)nn(C)c2N2CCOCC2)n1,-7.798
8,COCCn1ccnc1CN1CCc2[nH]cnc2C1c1ccccn1 (centres undefined),80.05
9,Cc1ccc(N2CCCC(NCc3ccccn3)C2)nn1 (centres undefined),95.9
10,O=C(Cn1cccnc1=O)NCc1cccnc1OCC(F)(F)F,2.082
11,Cc1nccn1CCCN1CCCC(c2nccn2C)C1 (centres undefined),103.4
12,CSc1ccc(CN2CCC(CCC(=O)Nc3ccccc3)CC2)cc1,8.024
13,CN(C)C(=O)CN1C(=O)[C@H]2CC[C@@H]1CN(Cc1ccccc1C#N)C2,-21.45
14,CC1=C(C#N)C(=O)NC(=O)/C1=C\c1c(C)nn(-c2ccccc2)c1O,95.98
15,CC(C)C(=O)N1CC[C@H]2N(C)CC[C@@]2(C(=O)Nc2ccccc2)CC1,108.6
16,CNc1nccc(-c2cn(C)nc2C)n1,5.366
17,CCS(=O)(=O)c1ccc(N2CCC(NC(=O)CC3CCCC3)CC2)cc1,-9.103
18,CC1CN(C(=O)NCc2cccc(C#N)c2)CCN1CC(F)(F)F (centres undefined),-8.516
19,Nc1cc(N2CCCC2c2cnccn2)ncn1 (centres undefined),-4.526
20,Cc1occc1C(=O)N1CCC2(CCN(C(=O)c3cccnc3)C2)CC1.O=C(O)C(F)(F)F,124.8
21,Cc1ccc(OC2CCN(C(=O)Cc3c(C)[nH]c(=O)[nH]c3=O)CC2)cc1,33.83
22,CCCc1cc(=O)[nH]c(-c2cccc(CN3CCN4CCCC4C3)c2)n1 (centres undefined),-7.506

# From ChEMBL document CHEMBL3988442, “University of Dundee, Small-Polar-MMV Screening Library” (2021)
